The values that follow come from PubChem BioAssay (NCATS).

SMILES strings stand for the structures. Inconclusive results are not listed. Activity calls are given as the source filed them. Calls come from the whole dose curve; as a rule, active = well fitted inhibition curve with a large enough effect; inconclusive = small, poorly fitted or top-dose-only effect; inactive = no such curve, though single readings can be large or run the other way.
% is set by controls: 0 for no effect and ±100 for the full control effect; potency is the fitted concentration of half-maximal effect.

Cytochrome P450 3A4 (Homo sapiens), sequence (P08684 whole entry, looked up): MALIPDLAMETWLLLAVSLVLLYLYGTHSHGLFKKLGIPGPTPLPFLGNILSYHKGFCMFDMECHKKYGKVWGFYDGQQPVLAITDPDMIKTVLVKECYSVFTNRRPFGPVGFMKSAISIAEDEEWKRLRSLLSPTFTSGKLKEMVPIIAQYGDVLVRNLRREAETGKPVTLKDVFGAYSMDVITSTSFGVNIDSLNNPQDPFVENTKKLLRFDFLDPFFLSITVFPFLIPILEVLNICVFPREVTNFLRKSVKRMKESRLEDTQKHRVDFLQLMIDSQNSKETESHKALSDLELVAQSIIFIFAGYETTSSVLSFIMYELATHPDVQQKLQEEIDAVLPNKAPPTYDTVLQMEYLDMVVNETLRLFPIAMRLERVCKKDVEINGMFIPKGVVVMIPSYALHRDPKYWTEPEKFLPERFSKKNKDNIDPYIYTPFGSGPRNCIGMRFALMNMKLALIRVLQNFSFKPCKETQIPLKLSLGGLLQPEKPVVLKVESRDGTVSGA

This experiment has as its target Cytochrome P450 3A4 (Homo sapiens) (UniProt P08684). The experiment is described as follows: qHTS Assay for Inhibitors and Substrates of Cytochrome P450 3A4 (AID 884). Note: nearly all actives have a fitted effect of over 50% in size. The following applies: recombinant CYP3A4, Luciferin-PPXE luminescence; series mostly up to 57.1 µM. The method, then:
NIH Molecular Libraries Screening Centers Network [MLSCN]
NIH Chemical Genomics Center [NCGC]
The P450 gene superfamily is involved in the metabolism and clearance of xenobiotics. This assay used human CYP3A4 to measure the dealkylation of luciferin-6' phenylpiperazinylyl (Luciferin-PPXE; […]) to luciferin. The luciferin is then measured by luminescence after the addition of a luciferase detection reagent. Luciferin-PPXE concentration in the assay was equal to its KM for CYP3A4. Inhibitors and some substrates limit the production of luciferin, and decrease measured luminescence.
NCGC Assay Protocol Summary:
Two uL of enzyme and substrate mix (final concentrations: 20nM CYP3A4, 25uM Luciferin-PPXE, 200mM KPO4) were dispensed into a white, solid bottom 1536-well microtiter plate. 23nL of compound was transferred by a pin tool. The plate was incubated at RT for 10 min. Two uL of an NADPH regeneration solution (Promega supplied reagent) was dispensed and the reaction was allowed to continue for 60 min at RT. Then the reaction was stopped by reconstituted luciferin detection buffer. After another 20 min of incubation the plate was read on the ViewLux (Perkin Elmer) at 60 sec exposure and 2x2 binning. This protocol was carried out with Promega-Glo reagents and further information can be found at http://www.promega.com/tbs/tb325/tb325.pdf. Data were normalized to the to AC100 inhibition (57 uM ketoconazole).
Keywords: P450, CYP3A4, Luciferase, MLSMR, MLSCN, NIH Roadmap, qHTS, NCGC
For `Cc1ccc(Nc2nnc(-c3ccc4c(c3)OCO4)o2)c(C)c1`, the Potency is 3.16 µM (active).

Turning to `c1ccc2sc(SCSc3nc4ccccc4s3)nc2c1`, the Potency was 3.16 µM (active).

On to `Cc1c2cnccc2c(C)c2c1c1ccccc1n2CCOC(=O)c1ccccc1`, for which the Potency was 0.631 µM (active).

Take `CCNc1ncc2nc(C)c(=O)n(Cc3cccc(OC)c3)c2n1`: the Potency was 7.94 µM (active).

Take `NNC(=O)CCSc1ccccc1`: the Potency is 3.98 µM (active).

In the case of `c1c[nH]cn1`, the Potency entry was “inactive”.

On to `c1ccncc1`, for which the Potency result was “inactive”.

For `Cc1ccc(C(=N)c2ccccc2Cc2cccc3ccccc23)c2ccccc12`, the Potency is 3.98 µM (active).

For the compound `c1ccc(CNCCN2CCNCC2)nc1`, the activity change, negative = inhibition was -5.12% [at 11.4 µM] (inactive).

As for `N=c1ccn2c(n1)O[C@@H]1[C@@H](O)[C@H](CO)O[C@H]12`, the Potency entry was “inactive”.

As to `COc1ccc(Oc2ncc3nc(C)c(=O)n(-c4ccc(OC)cc4)c3n2)cc1`, the Potency is 3.98 µM (active).

Consider `O=c1c(-c2ccccc2)nc2cnc(N3CCNCC3)nc2n1Cc1ccc(F)cc1`, for which the Potency is 3.16 µM (active).

As for `COc1cc2c(cc1OC)[C@H](c1ccccc1)CN(C)CC2`, the Potency entry is “inactive”.

`COc1ccc2cc1Oc1ccc(cc1)C[C@H]1c3cc(c(OC)cc3CCN1C)Oc1c(OC)c(OC)cc3c1[C@@H](C2)N(C)CC3`: the Potency entry is “inactive”.

As for `Cc1cnc(CNc2nc(-c3cccnc3)nc3ccccc23)cn1`, the Potency is 3.98 µM (active).

With `Cc1cc(=O)oc2cc(O)cc(O)c12`, the Potency is 6.31 µM (active).

As to `O=C(O)CCc1nc(-c2ccccc2-n2cccc2)no1`, the Potency is 2.51 µM (active).

Turning to `COCCn1c(=O)c(-c2cc(F)cc(F)c2)nc2cnc(Oc3ccc(OC)cc3)nc21`, the Potency was 3.16 µM (active).

In the case of `Cc1cc2c(cc1C)NC1=C(N2)O[C@H](c2c[nH]c3ccc(COc4ccccc4)cc23)C1=O`, the Potency was 3.98 µM (active).

For `c1cc(CSSCc2ccncc2)ccn1`, the Potency is 2.51 µM (active).

Turning to `Nc1ccc2c(c1)C(=O)c1ccccc1C2=O`, the Potency was 2.51 µM (active).

For `O=S(=O)(c1cnccc1N1CCN(CCO)CC1)N1CCCC1`, the Potency is 3.98 µM (active).

`Cn1ncc2c(NCCc3ccccc3)nc(Cl)nc21`: the Potency is 2 µM (active).

Regarding `COC(=O)[C@](C)(N)Cc1ccc(O)cc1`, the Potency entry is “inactive”.

For `CC(C)S`, the Potency entry was “inactive”.

With `CC(/C=C/C=C(C)/C=C/C(=O)O)=C\C=C\C=C(C)\C=C\C=C(C)\C=C\C(=O)O`, the Potency entry is “inactive”.

Consider `O=C(Nc1ccccc1)N1CCC2(CC1)CCN(C(=O)c1ccco1)CC2`, for which the Potency entry is “inactive”.

On to `O=C1OC(=O)c2ccccc21`, for which the Potency result was “inactive”.

In the case of `Cc1ccc(O)c(N)c1`, the Potency result was “inactive”.

In the case of `COc1ccc(/C=C(\C#N)C(N)=O)c(OC)c1`, the Potency was 2.51 µM (active).

Turning to `Nc1cc([N+](=O)[O-])ccc1O`, the Potency result was “inactive”.

On to `C[C@@H](CN1CCC(Cc2ccccc2)CC1)[C@H](O)c1ccc(O)cc1`, for which the Potency result was “inactive”.

On to `N=C(N)S[C@H]1c2ccccc2-c2cc([N+](=O)[O-])ccc21`, for which the Potency is 5.01 µM (active).

As for `CC1=CC(C)(C)Nc2ccc(CSc3ccccc3)cc21`, the Potency was 3.98 µM (active).

Regarding `O=C=Nc1ccc(Cl)c(Cl)c1`, the Potency result is “inactive”.

As to `Nc1cccc(OCc2nc(N)nc(N)c2-c2ccc(Cl)cc2)c1`, the Potency is 1.58 µM (active).

With `O=C(O)CC(CC(=O)O)n1cccc1`, the activity change, negative = inhibition is -36.6% [at 11.4 µM] (inactive).

Regarding `O=C(CC(=O)c1ccncc1)c1ccccc1`, the Potency was 3.16 µM (active).

Regarding `C[C@H]1CCCC=CC2C[C@H](OC(=O)CN(C)C)C[C@@H]2[C@@H](O)/C=C\C(=O)O1` (stereo not given in full), the activity change, negative = inhibition is 229% [at 11.4 µM] (inactive).

`O=C(O)/C=C\C(=O)Nc1ccc2c(c1)C(=O)c1cc(F)ccc1-2`: the Potency is 3.16 µM (active).
